Screen size: about 77,000 compounds; about 4,600 (6%) were called active. Not shown: some 1% with an inconclusive outcome. What follows is part of a selection rich in actives, with near analogues and random picks from the rest. Values without a mark were called inactive.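 Rule for the calls: active = mean inhibition above about 93%, with at least 55% of replicates each passing it (limit read from the data, passing the limit was not always enough); inconclusive = only one of those two conditions holds; inactive = neither condition holds.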
Experiment: growth inhibition of T. cruzi in host fibroblasts – cell-based, beta-gal Tulahuen parasites, NIH3T3 host, luminescence, primary screen (AID 624255)
Conditions: T. cruzi beta-gal in NIH3T3, GalScreen luminescence, 90 h; at 8.34 µM; stronger effect = higher value

Q: Which inhibition does the source give for CC(C)CC#Cc1ccc2c(c1)O[C@@H](CN(C)C(=O)c1ccccn1)[C@@H](C)CN([C@H](C)CO)S2(=O)=O here?
A: The inhibition was 74.4%.

Q: Which inhibition does the source give for CCC(=O)N1C[C@H](C)[C@H](OC)CN(C)C(=O)c2ccc(NC(=O)Nc3ccccc3)cc2OC[C@H]1C here?
A: The inhibition was -75.2%.

Q: For O=C(Nc1ccc(F)cc1)N1CCCCN2[C@H](CO)[C@H](c3ccc(C#Cc4ccccc4)cc3)[C@H]2C1, which inhibition is on record?
A: Its inhibition is 76.6%.

Q: Which inhibition does the source give for N#C[C@H]1N[C@H](CO)[C@@H]1c1ccc(C#Cc2ccccc2F)cc1 here?
A: Its inhibition is 24.3%.

Q: With OC[C@@H]1Nc2ccc(-c3cccc(F)c3)cc2[C@H]2[C@@H]1CCN2Cc1ccncc1 as the molecule, how does the inhibition read?
A: Its inhibition is 115% (active).

Q: For CN1C(=O)c2cc(NC(=O)Nc3ccccc3Cl)ccc2OC[C@H]2O[C@@H](CC(=O)O)CC[C@H]21, which inhibition is on record?
A: Its inhibition is 15.3%.

Q: With C[C@@H]1CN([C@@H](C)CO)S(=O)(=O)c2ccc(-c3ccc(F)cc3)cc2O[C@H]1CN(C)C(=O)c1ccccc1F as the molecule, how does the inhibition read?
A: Its inhibition is 84.8%.

Q: With CC(C)CC#Cc1ccc2c(c1)O[C@@H](CN(C)C(=O)Nc1ccccc1F)[C@@H](C)CN([C@@H](C)CO)S2(=O)=O as the molecule, how does the inhibition read?
A: The inhibition was 83.3%.

Q: For C[C@@H]1CN([C@H](C)CO)C(=O)c2cccc(NC(=O)c3nc4ccccc4s3)c2O[C@H]1CN(C)S(=O)(=O)c1ccc(Cl)cc1, which inhibition is on record?
A: Its inhibition is 55.8%.

Q: With COc1ccc(S(=O)(=O)N(C)C[C@@H]2Oc3c(NC(=O)NC(C)C)cccc3C(=O)N([C@@H](C)CO)C[C@@H]2C)cc1 as the molecule, how does the inhibition read?
A: Its inhibition is 11.6%.

Q: Which inhibition does the source give for Cc1ccc(S(=O)(=O)Nc2ccc3c(c2)C(=O)N([C@@H](C)CO)C[C@H](C)[C@@H](CN(C)C(=O)Nc2ccc(F)cc2)OCCCC[C@H](C)O3)cc1 here?
A: The inhibition was 92.5%.

Q: Which inhibition does the source give for CC(C)C#Cc1ccc2c(c1)O[C@@H](CN(C)C(=O)NC(C)C)[C@H](C)CN([C@H](C)CO)S2(=O)=O here?
A: Its inhibition is 55.8%.

Q: Which inhibition does the source give for C[C@H](CO)N1C[C@H](C)[C@@H](CN(C)C(=O)c2ccncc2)Oc2ncc(-c3ccncc3)cc2C1=O here?
A: The inhibition was 4.66%.

Q: Which inhibition does the source give for C[C@@H]1CN([C@@H](C)CO)S(=O)(=O)c2ccc(C#Cc3ccc(F)cc3)cc2O[C@H]1CN(C)C(=O)c1ccccn1 here?
A: The inhibition was 103% (active).

Q: For COc1ccccc1NC(=O)N[C@H]1CC[C@@H](CCn2cc(C3(O)CCCC3)nn2)O[C@@H]1CO, which inhibition is on record?
A: The inhibition was 0.23%.

Q: With O=C(NCc1ccccc1Cl)[C@H]1[C@H](CO)[C@H]2Cn3c(cccc3=O)[C@H]2N1C(=O)C1CCC1 as the molecule, how does the inhibition read?
A: The inhibition was 19.3%.

Q: For COc1ccc(NC(=O)Nc2ccc3c(c2)C(=O)N([C@H](C)CO)C[C@H](C)[C@H](CN(C)Cc2ccncc2)OCCCC[C@H](C)O3)cc1, which inhibition is on record?
A: The inhibition was 97.9%.

Q: Which inhibition does the source give for C[C@@H]1CN([C@@H](C)CO)C(=O)Cc2cc(NC(=O)C3CCCCC3)ccc2O[C@@H]1CN(C)Cc1ccc(C(=O)Nc2ccccc2N)cc1 here?
A: Its inhibition is 103% (active).

Q: For CC(=O)N1[C@H](CO)[C@H]2c3ccccc3N(C(=O)c3ccc(F)cc3)C[C@H]21, which inhibition is on record?
A: Its inhibition is 14.7%.

Q: For O=C(CN1CCOCC1)N[C@@H]1CC[C@H](CCNS(=O)(=O)c2ccccc2F)O[C@H]1CO, which inhibition is on record?
A: The inhibition was 2.08%.

Q: For C[C@H]1CN([C@@H](C)CO)C(=O)c2cc(NC(=O)C3CC3)ccc2O[C@@H]1CN(C)Cc1ccc(Oc2ccccc2)cc1, which inhibition is on record?
A: The inhibition was 66.9%.

Q: With O=C(Nc1cc(F)ccc1F)N1CCCCN2[C@H](C1)[C@H](c1ccc(-c3cccnc3)cc1)[C@@H]2CO as the molecule, how does the inhibition read?
A: Its inhibition is 89.5%.

Q: For O=C(Nc1ccc(-c2ccccc2)cc1)[C@H]1[C@H](CO)[C@H]2Cn3c(cccc3=O)[C@H]2N1CC1CC1, which inhibition is on record?
A: The inhibition was 170% (active).

Q: With CN(C)C(=O)[C@@H]1[C@@H](CO)[C@@H]2Cn3c(ccc(-c4ccccc4F)c3=O)[C@@H]2N1C(=O)C1CC1 as the molecule, how does the inhibition read?
A: Its inhibition is 30.9%.

Q: Which inhibition does the source give for CCCNC(=O)Nc1ccc2c(c1)C(=O)N(C)[C@H]1CC[C@H](CC(=O)NC3CCC3)O[C@H]1CO2 here?
A: Its inhibition is 57.7%.

Q: For C[C@H](CO)N1C[C@H](C)[C@H](CN(C)Cc2ccncc2)Oc2cc(-c3cncnc3)ccc2S1(=O)=O, which inhibition is on record?
A: The inhibition was 16.7%.

Q: With CN1C[C@H](O)COC[C@H]2O[C@H](CC(=O)NC3CCC3)CC[C@@H]21 as the molecule, how does the inhibition read?
A: The inhibition was -61.9%.

Q: With O=C(CC1CC1)N1CC[C@@H]2[C@H](CO)Nc3ccc(-c4ccc(F)cc4)cc3[C@@H]21 as the molecule, how does the inhibition read?
A: Its inhibition is 89.6%.

Q: With COc1ccc(NC(=O)Nc2ccc3c(c2)C(=O)N([C@H](C)CO)C[C@H](C)[C@@H](CN(C)S(=O)(=O)c2ccc(OC)cc2)OCCCC[C@H](C)O3)cc1 as the molecule, how does the inhibition read?
A: The inhibition was -12%.

Q: With CN1C(=O)c2cc(NC(=O)c3cnccn3)ccc2OC[C@@H]2O[C@H](CC(=O)O)CC[C@@H]21 as the molecule, how does the inhibition read?
A: The inhibition was 8.56%.

Q: For CN1c2ccc(C#Cc3cccnc3)cc2[C@@H]2[C@@H](CCN2S(=O)(=O)c2ccccc2)[C@H]1CO, which inhibition is on record?
A: The inhibition was 89.6%.

Q: With COc1cccc(S(=O)(=O)N2CCCCN3[C@H](CO)[C@H](c4ccc(-c5ccncc5)cc4)[C@H]3C2)c1 as the molecule, how does the inhibition read?
A: The inhibition was 111% (active).

Q: Which inhibition does the source give for COc1ccc(NC(=O)N(C)C[C@@H]2OCCCC[C@@H](C)Oc3ccc(NS(=O)(=O)c4cn(C)cn4)cc3C(=O)N([C@@H](C)CO)C[C@H]2C)cc1 here?
A: Its inhibition is 18.4%.

Q: Which inhibition does the source give for C[C@@H]1CN([C@H](C)CO)C(=O)CCCn2nncc2CO[C@@H]1CN(C)Cc1ccc(C(=O)Nc2ccccc2N)cc1 here?
A: Its inhibition is 103% (active).

Q: With C[C@@H]1CN([C@@H](C)CO)C(=O)c2cccc(NC(=O)c3cnccn3)c2O[C@H]1CN(C)Cc1ccc(-c2ccccc2)cc1 as the molecule, how does the inhibition read?
A: The inhibition was 98.7%.

Q: With Cc1noc(C)c1S(=O)(=O)Nc1ccc2c(c1)C(=O)N([C@@H](C)CO)C[C@@H](C)[C@H](CN(C)C(=O)Nc1cccc3ccccc13)O2 as the molecule, how does the inhibition read?
A: Its inhibition is -148%.

Q: Which inhibition does the source give for CCCC#Cc1cnc2c(c1)C(=O)N([C@H](C)CO)C[C@H](C)[C@@H](CN(C)S(=O)(=O)c1ccccc1)O2 here?
A: The inhibition was 75.2%.

Q: With C/C=C/c1cnc2c(c1)C(=O)N([C@@H](C)CO)C[C@@H](C)[C@H](CN(C)Cc1ccccc1)O2 as the molecule, how does the inhibition read?
A: Its inhibition is -55.6%.

Q: For O=C(Nc1cc(Cl)cc(Cl)c1)N[C@@H]1CC[C@H](CCNS(=O)(=O)c2cccc(F)c2)O[C@H]1CO, which inhibition is on record?
A: The inhibition was 17.2%.

Q: Which inhibition does the source give for CC(=O)N(C)C[C@H]1Oc2cc(C#CCN(C)C)ccc2S(=O)(=O)N([C@@H](C)CO)C[C@@H]1C here?
A: The inhibition was 106% (active).

Q: With COc1ccc(CN(C)C[C@@H]2OCCCC[C@H](C)Oc3ccc(NS(=O)(=O)c4cccs4)cc3C(=O)N([C@H](C)CO)C[C@@H]2C)cc1 as the molecule, how does the inhibition read?
A: The inhibition was 44.9%.

Q: For CS(=O)(=O)N1[C@H](C#N)[C@H](c2ccc(C#CC3CC3)cc2)[C@H]1CO, which inhibition is on record?
A: The inhibition was 93%.

Q: For CC(=O)Nc1ccc2c(c1)C(=O)N(C)[C@@H]1CC[C@@H](CC(=O)NCC3CCCCC3)O[C@@H]1CO2, which inhibition is on record?
A: Its inhibition is 8.56%.

Q: Which inhibition does the source give for C[C@H]1CN([C@@H](C)CO)C(=O)c2cc(C#CC3CCCCC3)cnc2O[C@H]1CN(C)S(=O)(=O)c1ccccc1 here?
A: Its inhibition is 104% (active).

Q: Which inhibition does the source give for COC(=O)C[C@@H]1C[C@H]2c3cc(NC(=O)Nc4ccc(F)cc4)ccc3O[C@H]2[C@@H](CO)O1 here?
A: The inhibition was -1.42%.

Q: Which inhibition does the source give for COc1ccc(CN(C)C[C@@H]2Oc3ccc(NS(=O)(=O)c4ccc(F)cc4)cc3C(=O)N([C@@H](C)CO)C[C@@H]2C)cc1 here?
A: Its inhibition is 11.1%.

Q: With COc1ccc(NC(=O)N(C)C[C@H]2OCCCC[C@H](C)Oc3ccc(NC(=O)Nc4ccc(C(F)(F)F)cc4)cc3C(=O)N([C@@H](C)CO)C[C@@H]2C)cc1 as the molecule, how does the inhibition read?
A: The inhibition was 110% (active).

Q: With O=C(Nc1ccc(C(F)(F)F)cc1)N[C@@H]1CC[C@@H](CCNC(=O)c2ccccc2F)O[C@H]1CO as the molecule, how does the inhibition read?
A: Its inhibition is 57.5%.

Q: Which inhibition does the source give for C[C@@H]1CCCCO[C@@H](CN(C)S(C)(=O)=O)[C@H](C)CN([C@@H](C)CO)C(=O)c2cc(NS(=O)(=O)c3cccs3)ccc2O1 here?
A: Its inhibition is -8.12%.

Q: For C[C@H]1CN([C@@H](C)CO)C(=O)c2cc(C#CC(C)(C)O)cnc2O[C@H]1CN(C)C(=O)CC1CC1, which inhibition is on record?
A: The inhibition was -14.6%.

Q: For C[C@@H]1CN([C@H](C)CO)C(=O)c2cc(NC(=O)c3ccccc3)ccc2O[C@@H](C)CCCCO[C@H]1CN(C)C(=O)c1ccncc1, which inhibition is on record?
A: The inhibition was -20.8%.

Q: Which inhibition does the source give for C[C@@H]1CN([C@H](C)CO)C(=O)c2cc(C#CCN(C)C)cnc2O[C@H]1CN(C)C(=O)NC1CCCC1 here?
A: Its inhibition is -10.7%.

Q: Which inhibition does the source give for O=C(Nc1ccc(F)cc1)N[C@H]1CC[C@H](CCn2cc(-c3ccc(F)cc3)nn2)O[C@@H]1CO here?
A: Its inhibition is -16.9%.

Q: For C[C@H]1CN([C@@H](C)CO)C(=O)c2cc(NS(=O)(=O)c3cn(C)cn3)ccc2O[C@H]1CN(C)CC1CCCCC1, which inhibition is on record?
A: The inhibition was 3.71%.

Q: For Cc1cccc(-c2ccc([C@@H]3[C@H](CO)N4CCCCN(C(=O)c5ccc6c(c5)OCO6)C[C@@H]34)cc2)c1, which inhibition is on record?
A: Its inhibition is 98.3% (active).

Q: With CC(=O)N1C[C@@H]2[C@H](c3ccccc31)[C@H](CO)N2C(=O)Nc1ccc(F)cc1 as the molecule, how does the inhibition read?
A: Its inhibition is -6.85%.

Q: With CC(C)NC(=O)N1[C@H](C#N)[C@@H](c2ccc(-c3ccc(F)cc3)cc2)[C@H]1CO as the molecule, how does the inhibition read?
A: The inhibition was 34.6%.

Q: With COc1ccc(S(=O)(=O)Nc2ccc3c(c2)C(=O)N([C@H](C)CO)C[C@H](C)[C@H](CN(C)Cc2ccc(C(F)(F)F)cc2)O3)cc1 as the molecule, how does the inhibition read?
A: The inhibition was 100% (active).

Q: Which inhibition does the source give for C/C=C/c1ccc([C@@H]2[C@H](CO)N(C(C)=O)[C@H]2CN(CC)C(=O)CN(C)C)cc1 here?
A: Its inhibition is 81.2%.

Q: For COc1ccccc1-c1ccc([C@@H]2[C@@H](CO)N3CCCCN(S(=O)(=O)c4cn(C)cn4)C[C@H]23)cc1, which inhibition is on record?
A: The inhibition was 42.2%.

Q: For CN(C)C(=O)C[C@@H]1CC[C@H]2[C@@H](COC[C@H](O)CN2C(=O)c2ccncc2)O1, which inhibition is on record?
A: Its inhibition is 24.8%.

Q: With COc1ccc(C#Cc2ccc([C@H]3[C@@H](CO)N4CCCCN(S(=O)(=O)c5cn(C)cn5)C[C@H]34)cc2)cc1 as the molecule, how does the inhibition read?
A: The inhibition was 50.5%.

Q: Which inhibition does the source give for C[C@@H]1CN([C@@H](C)CO)C(=O)c2cc(NC(=O)Nc3ccc4c(c3)OCO4)ccc2O[C@@H]1CN(C)Cc1ccc(Oc2ccccc2)cc1 here?
A: The inhibition was 100% (active).

Q: Which inhibition does the source give for COc1ccc(S(=O)(=O)N[C@@H]2CC[C@H](CC(=O)N3CCc4ccccc4C3)O[C@H]2CO)cc1 here?
A: Its inhibition is 16.5%.
